Screening data: PubChem BioAssay, National Center for Advancing Translational Sciences (NCATS)
Compounds with a hit are over-represented: about 10% of the library has one in this group of screens.
G9a block: qHTS Assay for Inhibitors of Histone Lysine Methyltransferase G9a; G9a H3K9 monomethylation, AlphaScreen, 2 h; Potency, µM (series often up to 102 µM), hits mostly inhibitors; 350,000 tested, 8.8% active; also: nearly all actives have a fitted effect of over 75% in size
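AlphaScreen detection with an anti-monomethyl H3K9 antibody quantified product after a 2 h room-temperature reaction containing 500 nM biotinylated H3K9 peptide, 20 µM SAM and 20 nM enzyme, which had been preincubated 15 min with compound.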
HP1b binding inh: HTS for Inhibitors of HP1-beta Chromodomain Interactions with Methylated Histone Tails; Chromobox protein homolog 1 (Homo sapiens), P83916; Potency, µM (top dose mostly 114 µM), most hits filed as inhibitors; AlphaScreen HP1-beta / biotin-H3K9me3 peptide binding; AID 540317, 2011; 390,000 tested, 0.56% active; also: nearly all actives have a fitted effect of over 70% in size
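AlphaScreen: HP1-beta (50 nM) preformed 30 min with biotin-H3(1-18)K9me3 peptide (50 nM) in PBS pH 7.4, 0.01% Tween-20. Compound added for 30 min at RT, then streptavidin donor/nickel chelate acceptor beads (10 ug/mL) for 30 min.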
BAZ2B inh: qHTS Assay for Inhibitors of BAZ2B; AlphaScreen BAZ2B-H3K14Ac peptide displacement; Bromodomain adjacent to zinc finger domain protein 2B (Homo sapiens), Q9UIF8; Potency, µM (series often up to 114 µM), usual class: inhibitors; 360,000 tested, 4.4% active; also: nearly all actives have a fitted effect of over 60% in size
Target sequence (Q9UIF8 whole entry, looked up, the tested form may be a part): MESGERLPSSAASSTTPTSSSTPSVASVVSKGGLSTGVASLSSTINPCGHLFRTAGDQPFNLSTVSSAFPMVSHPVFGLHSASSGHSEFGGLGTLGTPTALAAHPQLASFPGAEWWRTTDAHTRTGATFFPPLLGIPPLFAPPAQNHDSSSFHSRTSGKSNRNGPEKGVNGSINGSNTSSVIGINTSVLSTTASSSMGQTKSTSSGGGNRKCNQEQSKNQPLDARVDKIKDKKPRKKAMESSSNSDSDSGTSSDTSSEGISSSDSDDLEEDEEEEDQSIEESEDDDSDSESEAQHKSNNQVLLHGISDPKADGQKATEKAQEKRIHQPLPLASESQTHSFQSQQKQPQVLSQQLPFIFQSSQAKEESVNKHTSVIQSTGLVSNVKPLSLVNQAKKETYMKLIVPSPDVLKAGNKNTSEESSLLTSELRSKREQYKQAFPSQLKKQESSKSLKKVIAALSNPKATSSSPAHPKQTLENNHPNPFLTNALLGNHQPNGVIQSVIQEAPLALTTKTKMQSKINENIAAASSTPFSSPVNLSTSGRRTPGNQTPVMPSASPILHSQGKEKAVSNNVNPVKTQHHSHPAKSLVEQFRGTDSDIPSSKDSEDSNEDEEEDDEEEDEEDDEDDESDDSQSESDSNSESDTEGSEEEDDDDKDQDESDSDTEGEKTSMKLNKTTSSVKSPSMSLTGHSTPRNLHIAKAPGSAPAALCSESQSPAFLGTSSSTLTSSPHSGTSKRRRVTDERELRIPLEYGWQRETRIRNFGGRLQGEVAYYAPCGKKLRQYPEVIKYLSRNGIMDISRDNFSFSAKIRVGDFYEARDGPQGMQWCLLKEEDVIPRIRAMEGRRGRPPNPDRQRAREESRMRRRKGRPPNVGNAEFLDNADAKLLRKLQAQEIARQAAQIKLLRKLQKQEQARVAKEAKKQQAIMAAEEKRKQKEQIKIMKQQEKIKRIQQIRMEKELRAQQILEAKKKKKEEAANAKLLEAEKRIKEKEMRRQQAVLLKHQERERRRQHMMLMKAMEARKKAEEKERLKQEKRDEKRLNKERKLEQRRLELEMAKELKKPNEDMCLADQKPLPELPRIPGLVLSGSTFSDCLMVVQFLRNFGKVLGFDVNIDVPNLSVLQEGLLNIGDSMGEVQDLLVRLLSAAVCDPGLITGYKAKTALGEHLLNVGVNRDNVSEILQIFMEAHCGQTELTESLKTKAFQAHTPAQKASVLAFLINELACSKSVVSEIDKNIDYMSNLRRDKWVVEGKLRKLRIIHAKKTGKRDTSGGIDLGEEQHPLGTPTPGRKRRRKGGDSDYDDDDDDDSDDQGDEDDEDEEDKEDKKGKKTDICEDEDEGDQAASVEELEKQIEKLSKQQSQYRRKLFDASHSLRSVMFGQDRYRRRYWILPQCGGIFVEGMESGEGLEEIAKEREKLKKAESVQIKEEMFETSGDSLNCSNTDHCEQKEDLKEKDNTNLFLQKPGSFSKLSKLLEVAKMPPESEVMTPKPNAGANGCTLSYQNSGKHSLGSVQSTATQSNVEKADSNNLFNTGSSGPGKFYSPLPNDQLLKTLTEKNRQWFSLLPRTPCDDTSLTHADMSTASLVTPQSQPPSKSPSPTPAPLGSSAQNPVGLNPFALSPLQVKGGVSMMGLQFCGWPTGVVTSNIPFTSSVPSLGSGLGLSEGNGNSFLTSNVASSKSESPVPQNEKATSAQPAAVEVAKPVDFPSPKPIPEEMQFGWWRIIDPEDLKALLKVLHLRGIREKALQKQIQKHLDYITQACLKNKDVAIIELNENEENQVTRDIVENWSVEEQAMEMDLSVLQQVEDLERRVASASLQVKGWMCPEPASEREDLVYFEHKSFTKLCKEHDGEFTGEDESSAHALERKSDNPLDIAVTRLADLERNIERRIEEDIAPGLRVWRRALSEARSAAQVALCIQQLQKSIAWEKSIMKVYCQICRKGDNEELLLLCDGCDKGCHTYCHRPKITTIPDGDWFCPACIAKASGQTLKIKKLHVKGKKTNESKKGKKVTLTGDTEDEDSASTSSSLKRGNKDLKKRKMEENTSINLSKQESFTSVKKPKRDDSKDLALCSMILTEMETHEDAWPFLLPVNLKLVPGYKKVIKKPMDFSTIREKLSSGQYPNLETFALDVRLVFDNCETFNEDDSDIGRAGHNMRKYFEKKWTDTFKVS
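BAZ2B 50 nM plus b-H3(5-23)K14Ac 50 nM, PBS pH 7.4/0.01% Tween-20, 30 min RT; compound added (max 110 uM), 30 min RT; streptavidin donor/Ni-chelate acceptor beads 10 ug/mL final, 20 min dark; AlphaScreen read.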
CtBP-E1A blk: qHTS Assay for Inhibitors of the CtBP/E1A Interaction. 340,000 tested, 0.49% active. AlphaScreen GST-E1A/His-CtBP binding, 1536-well; active compounds read low. CtBP / adenovirus E1A interaction (AlphaScreen). activity change, % (test concentration not listed); in the data active = activity change below about -65%; inconclusive = mostly about -30% to -63%
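Steps: dispense buffer (Tris pH 8.0, NaCl 300 mM, TCEP 1 mM, BSA, Tween 20); add 5X protein mix (GST-E1A, His-CtBP, 125 nM each); pin 23 nL compound; 2 h at 37 °C, dark; add 5X beads (50 ug/mL); 1 h; read.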
JMJD2A Tudor inh: qHTS Assay for Inhibitors of JMJD2A-Tudor Domain. Lysine-specific demethylase 4A (Homo sapiens), O75164. AlphaScreen JMJD2A-Tudor / H3K4me3 peptide binding. Potency, µM (titrated, usually from 114 µM), most hits filed as inhibitors. 390,000 tested, 4.4% active. AID 504339, 2011; also: nearly all actives have a fitted effect of over 50% in size
Six1-Eya2 inh: qHTS Assay for Inhibitors of the Six1/Eya2 Interaction | AlphaScreen GST-Six1/His-Eya2 binding, biochemical; active compounds read low | activity change, % (test concentration not listed) | 360,000 tested, 0.56% active; in the data active = activity change below about -65%; inconclusive = mostly about -30% to -63%
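AlphaScreen with GST-Six1 and His-Eya2 (5X mix: 250 nM and 500 nM), glutathione donor and nickel acceptor beads; buffer 50 mM Tris pH 8.0, 300 mM NaCl, 1 mM TCEP; 1 h at 37 C in the dark.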
Of the large screens only hits and unclear results are named; the others gave an inactive call; ! = a repeat was not active. Unless noted, calls follow the shape of the dose curve; as a rule, active = well fitted inhibition curve with a large enough effect; inconclusive = small, poorly fitted or top-dose-only effect; inactive = no such curve, though single readings can be large or run the other way.

CC1=NC(=O)C(N=Nc2ccccc2C(=O)O)N1c1ccccc1 (stereo not drawn)	BAZ2B inh 28µM, JMJD2A Tudor inh inconclusive
CCCOc1ccc(C(=O)CCC(=O)Nc2ccc(N3CCN(C)CC3)cc2)cc1	G9a block inconclusive, BAZ2B inh 50.1µM, JMJD2A Tudor inh 56.2µM
CCCC(=O)NC(c1ccc(N(C)C)cc1)c1ccc2cccnc2c1O (stereo not drawn)	CtBP-E1A blk -92, JMJD2A Tudor inh 22µM, Six1-Eya2 inh -69
Cc1ccccc1Nc1nnc(SCC2CCCCO2)s1 (stereo not drawn)	G9a block inconclusive
Cc1ccc(N2/C(=N/c3nc(C)cc(C)n3)NC(=O)CC2C(=O)O)cc1 (stereo not drawn)	none
CC(=O)c1ccc2c3c(ccc(O)c13)CC2	G9a block 45µM, HP1b binding inh inconclusive, BAZ2B inh 35µM, JMJD2A Tudor inh 45µM, Six1-Eya2 inh inconclusive
Cn1c(C(C#N)C2=C(Cl)C(=O)N(c3ccccc3)C2=O)nc2ccccc21 (stereo not drawn)	G9a block 14.1µM, BAZ2B inh 8.91µM (no result: HP1b binding inh, CtBP-E1A blk, JMJD2A Tudor inh, Six1-Eya2 inh)
CCOc1ccc(C2/C(=C(/O)c3ccc4c(c3)CC(C)O4)C(=O)C(=O)N2CC2CCCO2)cc1 (stereo not drawn)	G9a block inconclusive, BAZ2B inh inconclusive
COc1ccccc1OCCn1c(C(C)Oc2ccccc2)nc2ccccc21 (stereo not drawn)	G9a block inconclusive (no result: CtBP-E1A blk, Six1-Eya2 inh)
COc1ccc(C(c2c(NC(=O)c3ccco3)sc(C)c2C)N2CCOCC2)cc1 (stereo not drawn)	G9a block inconclusive, JMJD2A Tudor inh inconclusive
Cc1ccc(-c2nc(SCC(=O)N(C)C3CCS(=O)(=O)C3)[nH]c2-c2ccc(C)cc2)cc1 (stereo not drawn)	G9a block inconclusive, BAZ2B inh 50µM, JMJD2A Tudor inh inconclusive
Nc1ncnc2c1ncn2[C@@H]1O[C@H](C(=O)NC2CC2)[C@H](O)[C@H]1O	none (no result: HP1b binding inh, BAZ2B inh, CtBP-E1A blk, JMJD2A Tudor inh, Six1-Eya2 inh)
O=C(O)c1cccc(Cn2c(Cl)c(/C=N/NC(=O)c3ccc(O)cc3)sc2=O)c1	G9a block inconclusive, CtBP-E1A blk -67, Six1-Eya2 inh inconclusive
O=C(Nc1c(C(=O)Nc2ccc(F)cc2)oc2ccccc12)c1cc2ccccc2o1	none (no result: CtBP-E1A blk, Six1-Eya2 inh)
COCCNS(=O)(=O)c1ccc2c(c1)n(C)c(=O)n2C	G9a block 4.5µM
Cc1ccc(C(=O)Nc2ccc3oc(-c4ccncc4)nc3c2)c(Cl)c1	none (no result: CtBP-E1A blk, Six1-Eya2 inh)
S=c1nccc(-c2ccc3c(c2)CCO3)[nH]1	G9a block 40µM
Cc1ccc(NS(=O)(=O)c2cc3c(cc2N(C)C)CCC(=O)N3)cc1C	none (no result: G9a block, HP1b binding inh, BAZ2B inh, CtBP-E1A blk, Six1-Eya2 inh)
Cc1cc(C)nc(/N=C2/NC(=O)CS2)n1	G9a block 20µM, BAZ2B inh inconclusive, JMJD2A Tudor inh 22µM
COc1ccc(N2C(=O)CN=C2Nc2nc(C)cc(C)n2)cc1OC	BAZ2B inh inconclusive, JMJD2A Tudor inh 79µM
Cc1cc(C)c2ccc(C)[n+]([O-])c2c1O	G9a block 12.6µM, BAZ2B inh inconclusive
COC(=O)c1ccc(C2c3c(oc4ccc(C)cc4c3=O)C(=O)N2Cc2ccc3c(c2)OCO3)cc1 (stereo not drawn)	none (no result: CtBP-E1A blk, Six1-Eya2 inh)
Cc1ccc2c(c1)c1c3n2CCN(CC(N)=O)C3CCC1 (stereo not drawn)	none (no result: G9a block)
O=C(Nc1ccc(F)cc1)Nc1ccccc1F	none
COC(=O)c1cccc(Cn2c(Cl)c(/C=N/NC(=O)c3ccccc3Cl)sc2=O)c1	none (no result: G9a block)
Cc1ccc(CNc2nc3c([nH]2)c(=O)n(C)c(=O)n3C)cc1	G9a block 45µM
Cc1ccccc1-n1c(Cc2cccs2)n[nH]c1=S	G9a block inconclusive, JMJD2A Tudor inh 8.9µM
COc1ccc(NC(=S)NCc2cccn2C)cc1	G9a block 50µM, BAZ2B inh 35µM
COCCn1c(SCc2ccc(Cl)cc2)nc2c1c(=O)[nH]c(=O)n2C	none (no result: G9a block, BAZ2B inh)
CCCC(c1nnnn1Cc1ccco1)N1CCN(c2cc(Cl)ccc2C)CC1 (stereo not drawn)	none
CC(C)c1c(Cl)c(O)c(-c2ccccc2)c(=O)n1-c1ccc(F)cc1	G9a block 44.7µM, JMJD2A Tudor inh 20µM
